These results are taken from PubChem BioAssay.

Assay [1] is described as follows: antimalarial activity against Dd2 strain (AID 2302;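 active means growth inhibition above 50% at the single 2 µM test dose, taken to imply half-maximal potency below 2 µM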;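 further: 0% = DMSO untreated growth and 100% = chloroquine plus artemisinin killed control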). As to conditions: P. falciparum Dd2 in RBCs, LDH growth readout, 72 h; at 2 µM; hits give high values.
Assay [2] in a line: HepG2 cytotoxicity, primary screen, cytotoxicity control for P. falciparum antimalarial project, cell-based, ATP luminescence (AID 2303;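 active means inhibition above 50%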;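 further: 0% = DMSO wells and 100% = digitonin-killed cells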). As to conditions: HepG2 viability, 24-48 h, at 10 µM, hits give high values.
The target in assay [3] is L-lactate dehydrogenase (Plasmodium falciparum (isolate CDC / Honduras)) (UniProt Q27743). In words: PfLDH activity inhibition – cell lysate, 3D7 strain, counter-screen for P. falciparum growth inhibition project (AID 2304).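 Further: 0% = vehicle and 100% = reference inhibitor.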 As to conditions: P. falciparum 3D7 crude extract, LDH APAD/NBT absorbance; at 2 µM; hits give high values.
L-lactate dehydrogenase (Plasmodium falciparum (isolate CDC / Honduras)), sequence (Q27743 whole entry, looked up): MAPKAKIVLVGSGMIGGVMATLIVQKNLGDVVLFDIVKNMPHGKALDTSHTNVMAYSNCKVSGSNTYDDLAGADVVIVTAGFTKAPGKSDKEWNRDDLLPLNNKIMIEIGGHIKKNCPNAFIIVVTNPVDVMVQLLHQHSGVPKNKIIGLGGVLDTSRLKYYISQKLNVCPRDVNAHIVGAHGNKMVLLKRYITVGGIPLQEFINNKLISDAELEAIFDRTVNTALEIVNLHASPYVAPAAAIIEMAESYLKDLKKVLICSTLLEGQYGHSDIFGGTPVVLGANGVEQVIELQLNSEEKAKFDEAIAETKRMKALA
Assay [4] can be described thus: inhibition of 3D7 malaria parasite growth – strain 3D7 (AID 2306).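 Further: 0% = DMSO wells and 100% = chloroquine plus artemisinin control wells.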 As to conditions: P. falciparum 3D7 erythrocytic growth, LDH absorbance, 72 h; at 2 µM; hits give high values.
Assay [5] deals with Calcium-dependent protein kinase 1 (Plasmodium falciparum (isolate 3D7)) (UniProt P62344). The assay is described as follows: PfCDPK1 kinase inhibitors, biochemical, TCAMS library (AID 1159585; cut-off not given, nearly all actives have IC50 up to about 0.98 µM;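 further: inhibitors leave more ATP so luminescence rises with inhibition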). As to conditions: recombinant PfCDPK1, Kinase-Glo ATP depletion luminescence. (In general: In Kinase-Glo more light means more ATP remaining.)
Calcium-dependent protein kinase 1 (Plasmodium falciparum (isolate 3D7)), sequence (P62344 whole entry, looked up): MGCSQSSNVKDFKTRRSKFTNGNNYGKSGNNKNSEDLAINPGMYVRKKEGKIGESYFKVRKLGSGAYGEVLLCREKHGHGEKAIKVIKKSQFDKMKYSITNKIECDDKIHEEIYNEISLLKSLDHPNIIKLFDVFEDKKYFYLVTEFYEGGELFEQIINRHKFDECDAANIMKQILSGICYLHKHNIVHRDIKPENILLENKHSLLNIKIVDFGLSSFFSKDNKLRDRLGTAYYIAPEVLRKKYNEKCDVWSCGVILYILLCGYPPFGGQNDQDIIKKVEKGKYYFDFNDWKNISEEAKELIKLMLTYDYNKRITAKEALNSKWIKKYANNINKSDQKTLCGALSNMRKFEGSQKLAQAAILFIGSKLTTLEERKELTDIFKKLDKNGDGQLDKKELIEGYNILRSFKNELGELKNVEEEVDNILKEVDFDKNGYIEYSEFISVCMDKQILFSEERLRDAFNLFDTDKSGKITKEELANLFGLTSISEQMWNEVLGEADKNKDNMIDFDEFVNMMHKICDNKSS
The target in assay [6] is Plasmodium falciparum protein kinase 6 (PK6, PF3D7_1337100) (UniProt Q8IDW1). In words: PfPK6 kinase inhibitors, biochemical, TCAMS library (AID 1159586). As to conditions: recombinant PfPK6, Kinase-Glo ATP depletion luminescence.
Plasmodium falciparum protein kinase 6 (PK6, PF3D7_1337100), sequence (Q8IDW1 1-305): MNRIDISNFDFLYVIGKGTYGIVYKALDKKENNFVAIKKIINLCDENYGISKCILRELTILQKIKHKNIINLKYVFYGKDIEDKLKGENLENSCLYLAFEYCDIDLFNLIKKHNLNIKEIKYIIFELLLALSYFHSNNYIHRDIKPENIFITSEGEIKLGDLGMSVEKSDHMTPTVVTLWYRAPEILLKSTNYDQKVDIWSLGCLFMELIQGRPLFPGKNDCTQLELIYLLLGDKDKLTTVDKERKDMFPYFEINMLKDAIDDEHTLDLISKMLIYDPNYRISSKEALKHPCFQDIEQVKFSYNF
Assay [7] concerns the target Protein kinase 7 (PK7), Plasmodium falciparum 3D7 (PF3D7_0213400) (UniProt Q7YTF7). The assay is described as follows: inhibition of Plasmodium PK7 catalytic activity – biochemical, TCAMS antimalarial set, Kinase-Glo luminescence (AID 1159587). As to conditions: recombinant PfPK7, Kinase-Glo ATP depletion luminescence.
Assay [8] addresses Calcium-dependent protein kinase 4 (Plasmodium falciparum (isolate 3D7)) (UniProt Q8IBS5). In words: PfCDPK4 kinase inhibitors, biochemical, TCAMS library (AID 1159588; cut-off not given, nearly all actives have IC50 up to about 0.91 µM). As to conditions: recombinant PfCDPK4, Kinase-Glo ATP depletion luminescence.

A number with no mark means an inactive call. For some of these results: Potency and affinity values are given separately. The source made the active and inactive calls. Unless noted, how the calls were made is not given here.

Protein kinase 7 (PK7), Plasmodium falciparum 3D7 (PF3D7_0213400), sequence (Q7YTF7 1-343): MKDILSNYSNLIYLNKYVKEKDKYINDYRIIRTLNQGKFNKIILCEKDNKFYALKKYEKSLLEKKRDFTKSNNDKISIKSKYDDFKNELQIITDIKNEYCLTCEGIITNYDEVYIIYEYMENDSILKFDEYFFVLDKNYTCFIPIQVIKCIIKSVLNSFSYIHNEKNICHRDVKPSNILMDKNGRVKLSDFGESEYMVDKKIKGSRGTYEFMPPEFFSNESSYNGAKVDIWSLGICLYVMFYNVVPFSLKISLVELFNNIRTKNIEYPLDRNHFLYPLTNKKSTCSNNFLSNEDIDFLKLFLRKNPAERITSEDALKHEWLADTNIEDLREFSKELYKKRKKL
Calcium-dependent protein kinase 4 (Plasmodium falciparum (isolate 3D7)), sequence (Q8IBS5 whole entry, looked up): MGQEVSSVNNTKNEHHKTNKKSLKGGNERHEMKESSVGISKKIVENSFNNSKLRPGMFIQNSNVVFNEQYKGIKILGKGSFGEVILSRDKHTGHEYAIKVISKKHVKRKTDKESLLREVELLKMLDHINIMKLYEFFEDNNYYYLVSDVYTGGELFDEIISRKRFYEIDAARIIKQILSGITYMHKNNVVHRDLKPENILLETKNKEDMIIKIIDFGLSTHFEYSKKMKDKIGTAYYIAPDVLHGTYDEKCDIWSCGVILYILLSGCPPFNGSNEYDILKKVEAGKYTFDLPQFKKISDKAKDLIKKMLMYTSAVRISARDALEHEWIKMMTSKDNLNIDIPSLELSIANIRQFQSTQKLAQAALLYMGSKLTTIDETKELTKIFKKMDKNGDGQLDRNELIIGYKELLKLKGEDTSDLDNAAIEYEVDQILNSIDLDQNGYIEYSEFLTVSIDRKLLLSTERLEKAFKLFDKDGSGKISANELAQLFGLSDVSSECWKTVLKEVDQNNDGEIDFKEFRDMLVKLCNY

On to `COc1cc(Cc2cnc(N)nc2N)cc(OCCCN2C(=O)c3ccccc3C2=O)c1OC`, for which the growth inhibition was -3% in assay [1] and 96% (active) in assay [4]. Moreover, the inhibition (usually the relative decrease from the control value, in per cent) in assay [2] is -1%; in assay [3], 1%. Besides, the result in assay [5], in assay [6], in assay [7] and in assay [8] was inactive.
In the case of `CN1CCC(C(=O)N(Cc2ccc(-c3ccc(CNCCc4ccc(S(C)(=O)=O)cc4)cn3)cc2)Cc2ccc3c(c2)OCO3)CC1`, the growth inhibition in assay [1] is 51% (active); in assay [4] it was 91% (active). The inhibition in assay [2] is 16%; in assay [3], -3%. For the same compound, the result in assay [5], in assay [6], in assay [7] and in assay [8] was inactive.
Regarding `O=C(/C=C/c1ccc(Cl)c(Cl)c1)NCCCCCN1CCC(NC(=O)Nc2cc(Cl)nc(Cl)c2)CC1`, the results for the growth inhibition in assay [1] and in assay [4] were 2% and 102% (active), respectively. Further, the inhibition in assay [2] was 4%; in assay [3], -8%. Moreover, the result in assay [5], in assay [6], in assay [7] and in assay [8] was inactive.
Take `CCOc1ccc2c(NN=Cc3cccc(OC)c3OC)cc(C)nc2c1`: the growth inhibition in assay [1] was 85% (active); in assay [4] it was 102% (active). The values for the inhibition in assay [2] and in assay [3] were 4% and 3%, respectively. The result in assay [5], in assay [6], in assay [7] and in assay [8] was inactive.
On to `CN1CCN(Cc2cccc(-c3ccc4c(Nc5ccc(Oc6ccccc6)cc5)ccnc4c3)c2)CC1`, for which the growth inhibition is 100% (active) in assay [1] and 101% (active) in assay [4]. The inhibition was 41% in assay [2] and 6% in assay [3]. In addition, the outcome in assay [5], in assay [6], in assay [7] and in assay [8] was inactive.
Turning to `O=C(Nc1ccc2c(c1)CCC2)c1cnc(N2CCN(c3ccncc3)CC2)c(Cl)c1`, the growth inhibition is 48% in assay [1] and 100% (active) in assay [4]. Also, the results for the inhibition in assay [2] and in assay [3] were 33% and 2%, respectively. Also, the outcome in assay [5], in assay [6], in assay [7] and in assay [8] was inactive.
Turning to `Cc1cnc(CCNC(=O)c2cc(-c3ccc(Cl)cc3)cs2)[nH]1`, the growth inhibition in assay [1] is 7%; in assay [4] it was 101% (active). Also, the inhibition was 12% in assay [2] and 4% in assay [3]. In addition, the result in assay [5], in assay [6], in assay [7] and in assay [8] was inactive.
Turning to `CCO[C@H]1CN[C@H](C#Cc2cc3c(Nc4ccc(OCc5cccc(F)c5)c(Cl)c4)ncnc3s2)C1`, the growth inhibition was 37% in assay [1] and 100% (active) in assay [4]. The inhibition was 8% in assay [2] and 2% in assay [3]. The outcome in assay [5], in assay [6], in assay [7] and in assay [8] was inactive.
For `CC(C#N)Cc1ccc(-c2cnc(N)c3cc(-c4ccnc(N)n4)ccc23)cc1` (stereo not given), the growth inhibition is 62% (active) in assay [1] and 96% (active) in assay [4]. Further, the results for the inhibition in assay [2] and in assay [3] were 56% (active) and 0%, respectively. In addition, the result in assay [5], in assay [6], in assay [7] and in assay [8] was inactive.
On to `COc1ccc(S(=O)(=O)NC2CCN(CCCOc3ccnc4cc(Cl)ccc34)C2)cc1OC` (stereo not given), for which the growth inhibition in assay [1] is 56% (active); in assay [4], 91% (active). Besides, the inhibition was 8% in assay [2] and 1% in assay [3]. Also, the outcome in assay [5], in assay [6], in assay [7] and in assay [8] was inactive.
As to `COc1cc2c(C3CCN(CC4CCN(C(=O)/C=C/c5ccc(Cl)c(Cl)c5)CC4)CC3)c[nH]c2cn1`, the growth inhibition is 88% (active) in assay [1] and 101% (active) in assay [4]. Besides, the inhibition was 27% in assay [2] and -1% in assay [3]. Moreover, the outcome in assay [5], in assay [6], in assay [7] and in assay [8] was inactive.
In the case of `O=C(/C=C/c1ccc(C(F)(F)F)cc1)N1CCC(CCN2CCC(c3c[nH]c4ccccc34)CC2)CC1`, the results for the growth inhibition in assay [1] and in assay [4] were 77% (active) and 100% (active), respectively. Moreover, the inhibition is 70% (active) in assay [2] and -11% in assay [3]. Moreover, the outcome in assay [5], in assay [6], in assay [7] and in assay [8] was inactive.
For the compound `O=C(/C=C/c1ccc(Cl)c(Cl)c1)NCC[C@@H]1C[C@H]1CCN1CCC(c2c[nH]c3ccccc23)CC1`, the growth inhibition in assay [1] was 22%; in assay [4], 96% (active). In addition, the inhibition is 98% (active) in assay [2] and -8% in assay [3]. For the same compound, the outcome in assay [5], in assay [6], in assay [7] and in assay [8] was inactive.
As to `O=C(Nc1cccc(-c2ccc(-c3nc4ccccc4[nH]3)cc2)c1)c1ccncc1`, the values for the growth inhibition in assay [1] and in assay [4] were 58% (active) and 100% (active), respectively. Also, the inhibition in assay [2] was 30%; in assay [3] it was -1%. In addition, the result in assay [5], in assay [6], in assay [7] and in assay [8] was inactive.
As for `COc1cc(NC(=O)c2ccc(-c3ccccc3)cc2)ccc1OCCCN1CCC(c2ccccc2)CC1`, the values for the growth inhibition in assay [1] and in assay [4] were 30% and 103% (active), respectively. The inhibition in assay [2] is 46%; in assay [3], 2%. Besides, the result in assay [5], in assay [6], in assay [7] and in assay [8] was inactive.
Regarding `O=C(NC(=S)Nc1cc(C(F)(F)F)cc(C(F)(F)F)c1)c1ccc(Cl)cc1`, the values for the growth inhibition in assay [1] and in assay [4] were 99% (active) and 96% (active), respectively. For the same compound, the inhibition is 31% in assay [2] and 0% in assay [3]. Also, the outcome in assay [5], in assay [6], in assay [7] and in assay [8] was inactive.
Consider `CC(C)(C)c1ccc(CN2CCC(NC(=O)c3ccc(-c4cccc(F)c4)s3)CC2)cc1`, for which the growth inhibition in assay [1] is 24%; in assay [4], 92% (active). In addition, the figures for the inhibition in assay [2] and in assay [3] were 35% and 0%, respectively. Besides, the result in assay [5], in assay [6], in assay [7] and in assay [8] was inactive.
Regarding `Cc1[nH]c(C)c(-c2ccc(-c3cccc(C(F)(F)F)c3)nc2)c(=O)c1Br`, the growth inhibition in assay [1] is 96% (active); in assay [4], 97% (active). Further, the inhibition in assay [2] is 28%; in assay [3] it was -4%. Also, the result in assay [5], in assay [6], in assay [7] and in assay [8] was inactive.
For the compound `COc1ccccc1C1CCN(C2CCC(NC(=O)/C=C/c3ccc(OC(F)(F)F)cc3)CC2)CC1` (stereo not given), the results for the growth inhibition in assay [1] and in assay [4] were 11% and 82% (active), respectively. The inhibition was 65% (active) in assay [2] and -3% in assay [3]. Besides, the outcome in assay [5], in assay [6], in assay [7] and in assay [8] was inactive.
In the case of `Nc1nc(N)c2c(ccc3ccccc32)n1`, the values for the growth inhibition in assay [1] and in assay [4] were 20% and 98% (active), respectively. The inhibition was 60% (active) in assay [2] and -1% in assay [3]. Moreover, the result in assay [5], in assay [6], in assay [7] and in assay [8] was inactive.
